# Measured values: the supplement of paper PMC6555819
# Tests used:
# Assay in all cases: PBM binding z-score (relative to random genomic background probes); higher = stronger binding; sequences stand for … in GC…GCGATTGACAGCGTAGAATGAAGG
# [1] = test system: PPARg:RXRa DBDmut IVT, anti-RXR (DBD mutation: RXRa K156A/R161A, NR concentration 270 nM, RXRa partner concentration 90 nM)
# Outline: (§1)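 Binding z-scores were set against random background probes. The data came from custom Agilent 4×180K protein-binding microarrays carrying double-stranded probes with 34-nt variable regions, incubated 1 h with ligand-free nuclear receptor dimers. Partner-specific antibodies detected binding, and scanned fluorescence was regression-normalized.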
# [2] = test system: PPARg:RXRa IVT, anti-PPARg (NR concentration 270 nM, RXRa partner concentration 90 nM)
# Outline: as §1
# [3] = test system: PPARg DBDmut:RXRa IVT, anti-PPARg (DBD mutation: PPARg1 K132A/R137A, NR concentration 270 nM, RXRa partner concentration 90 nM)
# Outline: as §1
# [4] = test system: PPARg DBDmut IVT, anti-PPARg (DBD mutation: PPARg1 K132A/R137A, NR concentration 270 nM)
# Outline: as §1
# [5] = test system: PPARg homodimer (NR concentration 180 nM)
# Outline: as §1
# [6] = test system: PXR:RXRa (NR concentration 270 nM, RXRa partner concentration 90 nM)
# Outline: as §1
# [7] = test system: PXR homodimer (NR concentration 270 nM)
# Outline: as §1
# [8] = test system: RARa:RXR (NR concentration 270 nM, RXRa partner concentration 90 nM)
# Outline: as §1
# [9] = test system: RARa homodimer (NR concentration 270 nM)
# Outline: as §1
# [10] = test system: RARb:RXRa (NR concentration 270 nM, RXRa partner concentration 90 nM)
# Outline: as §1
# [11] = test system: RARb homodimer (NR concentration 270 nM)
# Outline: as §1
# [12] = test system: RARg:RXRa (NR concentration 270 nM, RXRa partner concentration 90 nM)
# Outline: as §1
# [13] = test system: RARg homodimer (NR concentration 270 nM)
# Outline: as §1
# [14] = test system: RXRa DBDmut IVT, anti-RXR (DBD mutation: RXRa K156A/R161A, NR concentration 90 nM)
# Outline: as §1
# [15] = test system: RXRa homodimer (NR concentration 180 nM)
# Outline: as §1
# [16] = test system: THRa:RXRa (NR concentration 90 nM, RXRa partner concentration 90 nM)
# Outline: as §1
# [17] = test system: THRa homodimer (NR concentration 90 nM)
# Outline: as §1
# [18] = test system: VDR:RXRa (NR concentration 270 nM, RXRa partner concentration 90 nM)
# Outline: as §1
# [19] = test system: VDR homodimer (NR concentration 270 nM)
# Outline: as §1
Sequence,PBM binding z-score [1],PBM binding z-score [2],PBM binding z-score [3],PBM binding z-score [4],PBM binding z-score [5],PBM binding z-score [6],PBM binding z-score [7],PBM binding z-score [8],PBM binding z-score [9],PBM binding z-score [10],PBM binding z-score [11],PBM binding z-score [12],PBM binding z-score [13],PBM binding z-score [14],PBM binding z-score [15],PBM binding z-score [16],PBM binding z-score [17],PBM binding z-score [18],PBM binding z-score [19]
TCTCGGAGGACACGAACGTCAGAGCTTTCCAGAG,0.985,-0.0503,-0.617,-1.23,-1.43,-0.256,-0.522,-0.0977,-1.21,1.35,0.309,0.302,0.872,0.441,0.094,1.25,0.208,-0.0912,-0.356
ACTAGCAGGCCAAGTTTGGGTAACTCAAACAAAG,0.555,0.362,-0.71,-1.1,-0.788,-0.378,-0.687,-0.383,-0.573,0.143,-0.346,-0.166,0.104,-0.417,-0.603,0.525,-0.513,-0.517,-0.292
ATCTCTAGGTCAGACTCAGTTCAGTGAAGAACGC,5.06,5.22,1.01,1.61,2.14,4.07,1.69,2.07,1.03,3.51,3.14,3.81,4.03,1.47,1.67,2.94,2.03,3.36,2.32
CATACAGGGTCAGATAGGCCAGAGTAGGGACGGC,0.492,2.13,1.29,1.07,2.72,2.05,0.241,2.94,0.209,3.55,2.99,4.18,4.16,1.83,3.75,2.81,0.777,3.2,1.47
CGTCAAAGTTCAAGGTAACGTAGCAGAAAGCAGC,0.831,2.13,0.429,0.415,4.56,4.44,3.02,3.64,2.42,5.1,3.85,5.5,6.15,4.38,4.75,3.01,1.09,3.6,3.26
CCTACTGGGCCCTTCAGAGGTCATTGATCATATG,0.668,1.66,-0.729,-0.628,3.64,4.97,1.92,4.84,0.707,2.58,3.67,3.27,2.24,-0.326,3.49,2.94,1.18,3.41,3.23
GTTTGTAGATCAAGGTTAAGAAAGACTAAGCTAA,1.8,1.93,1.34,0.524,1.43,0.822,1.11,1.21,2.12,1.24,0.79,0.774,0.839,0.638,0.913,1.44,0.453,1.03,0.645
CCGACTGGGGCAAGGTTACCTTAACGCACAGCCA,3.34,3.76,-1.05,-0.772,0.376,0.303,-0.595,0.858,-0.882,1.63,1.27,0.881,1.11,-0.49,1.1,2.07,1.66,-0.0796,-0.391
ACAGACAGGTGAGTGAAGGCAACTCAGCTGGACG,0.534,0.283,0.108,-0.0836,-0.372,-0.299,-0.329,-0.0789,-0.354,0.403,-0.0202,0.0165,0.418,-0.43,0.192,0.383,-0.689,-0.535,-0.742
TCATATAGGTAAAATGTGAAAGTCGGTGTGGTAA,4.79,2.51,0.236,0.643,0.891,0.357,0.248,0.634,0.307,0.176,-0.199,0.0549,-0.0961,1.45,0.646,-0.0922,-0.336,0.774,-0.00299
TCATATAGGTAAATGCTACGTGAAAGTCCGATCT,3.82,2.01,1.39,1.49,0.811,0.667,0.362,0.641,0.913,0.222,-0.0537,0.346,0.292,1.58,0.839,-0.0231,0.0102,0.947,0.41
AGCATGAGGTTACCAAAGATCAGGGAAACGCTTG,0.803,0.996,0.0724,-0.827,0.663,1.38,0.241,2.44,-0.672,2.07,1.04,2.27,1.81,1.12,2.78,2.96,0.893,1.28,0.309
AATACAGGGTCATAGTAGGCCAGAGTACGCACAG,2.62,4.56,1.47,2.3,2.67,4.36,0.689,4.7,0.787,4.05,3.26,4.92,4.13,3.36,5.63,4.23,1.41,4.63,3.6
TCTTGTAGATCAGCACGTTAAGAAAGCTGGCCAA,1.32,-0.181,-0.456,-0.271,-0.311,0.0608,0.0555,0.441,0.0158,-0.204,-0.823,-0.246,-0.479,0.626,-0.185,-0.261,-0.422,0.0103,-0.0275
ATCGAAAGGTCGAAGGTGTGTATACCCACCCGAA,-0.369,1.67,0.695,0.274,1.64,2.3,0.219,3.33,0.296,3.52,2.15,3.83,3.73,0.844,4.12,1.6,-0.397,2.43,0.639
